# Molecular target: PUM1 PUF domain R1-RWT (Homo sapiens, UniProt Q14671 828-1176, S863R;R864W;Q867T)
# Experiment: yeast three-hybrid, YBZ-1, SC-Leu-His + 0.5 mM 3-AT, 4 days
# Conditions: tags: N-Gal4 AD-HA kept; label: inside an RPR1-promoter hybrid RNA with tandem MS2 sites; ssRNA
# How it was run: (§1)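 Pumilio-1 PUF domain libraries, randomized (NNK) at the three base-contacting residues of each repeat, were co-expressed with matching RNA elements from a centromeric plasmid in strain YBZ-1 (LexA–MS2 coat fusion, HIS3 reporter). Transformants were plated on SC-Leu (input) and SC-Leu-His + 0.5 mM 3-AT (selection) for four days, and repeat regions were PCR-amplified and Illumina-sequenced. The interaction score is the log2 change in variant frequency from input to selection, with pseudocount 1 where absent.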
# Chain of PUM1 PUF domain R1-RWT (Q14671 828-1176 S863R/R864W/Q867T): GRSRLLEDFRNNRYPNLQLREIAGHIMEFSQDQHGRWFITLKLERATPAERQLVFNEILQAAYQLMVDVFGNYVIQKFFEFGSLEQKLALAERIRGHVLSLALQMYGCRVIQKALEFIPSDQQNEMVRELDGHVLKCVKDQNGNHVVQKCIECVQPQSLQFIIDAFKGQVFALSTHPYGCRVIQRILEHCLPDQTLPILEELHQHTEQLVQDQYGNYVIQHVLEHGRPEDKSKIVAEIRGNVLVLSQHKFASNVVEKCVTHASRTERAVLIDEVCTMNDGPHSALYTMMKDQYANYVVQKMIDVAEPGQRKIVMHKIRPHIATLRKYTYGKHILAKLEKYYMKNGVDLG
row,Sequence,binding signal
1,GGCUAGAACUAGUGGAUCCCCCGGCGCCCGGCGGCUCGAGCCCGGGUAAGUGUAAAUCGUCUGCAUGCCGCCGGGCGCCAUGCCUGCAGGUCGACUCUAGAAAACAUG,5.45 log2 enrichment (interaction score)
2,GGCUAGAACUAGUGGAUCCCCCGGCGCCCGGCGGCUCGAGCCCGGGUAAGUGUAAAUGGUCUGCAUGCCGCCGGGCGCCAUGCCUGCAGGUCGACUCUAGAAAACAUG,0.98 log2 enrichment (interaction score)
3,GGCUAGAACUAGUGGAUCCCCCGGCGCCCGGCGGCUCGAGCCCGGGUAAGUGUAAAUUGUCUGCAUGCCGCCGGGCGCCAUGCCUGCAGGUCGACUCUAGAAAACAUG,4.77 log2 enrichment (interaction score)

# Molecular target: PUM1 PUF domain R7-RNK (Homo sapiens, UniProt Q14671 828-1176, S1079R;E1083K)
# Experiment: as above
# Conditions: tags: N-Gal4 AD-HA kept; label: inside an RPR1-promoter hybrid RNA with tandem MS2 sites; ssRNA
# How it was run: as §1
# Chain of PUM1 PUF domain R7-RNK (Q14671 828-1176 S1079R/E1083K): as the sequence (Q14671 828-1176 S863R/R864W/Q867T) above, with R36S, W37R, T40Q, S252R, E256K counted along it
row,Sequence,binding signal
1,GGCUAGAACUAGUGGAUCCCCCGGCGCCCGGCGGCUCGAGCCCGGGUAAGUGUAAAUAGUCUGCAUGCCGCCGGGCGCCAUGCCUGCAGGUCGACUCUAGAAAACAUG,2.47 log2 enrichment (interaction score)
2,GGCUAGAACUAGUGGAUCCCCCGGCGCCCGGCGGCUCGAGCCCGGGUAAGUAUAAAUAGUCUGCAUGCCGCCGGGCGCCAUGCCUGCAGGUCGACUCUAGAAAACAUG,2.99 log2 enrichment (interaction score)
3,GGCUAGAACUAGUGGAUCCCCCGGCGCCCGGCGGCUCGAGCCCGGGUAAGUCUAAAUAGUCUGCAUGCCGCCGGGCGCCAUGCCUGCAGGUCGACUCUAGAAAACAUG,3.45 log2 enrichment (interaction score)
